# In the library only some 1.9% were active in any assay of this set; here they are far more common.
# sEH act = soluble epoxide hydrolase (human) activation. P34913. purified human sEH enzymatic activity, activator screen. actives 0.04% (n = 91,000). AID 717. activation, % at 2 µM; in the data active = activation above about 37%
# Target sequence (P34913 whole entry, looked up): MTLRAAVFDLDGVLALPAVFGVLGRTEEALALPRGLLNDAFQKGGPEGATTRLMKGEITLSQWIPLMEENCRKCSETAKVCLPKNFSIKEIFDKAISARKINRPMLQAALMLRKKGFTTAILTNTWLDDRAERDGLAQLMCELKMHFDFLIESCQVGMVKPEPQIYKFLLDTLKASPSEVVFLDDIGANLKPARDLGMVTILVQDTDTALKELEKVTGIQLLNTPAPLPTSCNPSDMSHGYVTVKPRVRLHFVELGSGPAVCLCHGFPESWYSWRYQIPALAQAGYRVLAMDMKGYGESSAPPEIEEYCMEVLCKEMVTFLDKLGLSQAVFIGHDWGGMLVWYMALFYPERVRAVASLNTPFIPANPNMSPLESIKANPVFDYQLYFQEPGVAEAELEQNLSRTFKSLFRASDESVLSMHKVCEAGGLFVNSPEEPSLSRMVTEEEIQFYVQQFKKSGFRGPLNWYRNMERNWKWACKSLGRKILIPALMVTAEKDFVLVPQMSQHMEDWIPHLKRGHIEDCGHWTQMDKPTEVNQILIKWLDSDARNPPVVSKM
# sEH inh = inhibitors of human soluble epoxide hydrolase; actives 0.34% (n = 91,000); recombinant human sEH enzymatic activity assay; inhibition, % at 2 µM; in the data active = inhibition above about 80%
# SDO1 yeast rescue = compounds rescuing growth of sdo1-depleted yeast, bone marrow failure model. z-score at 10 µM. S. cerevisiae sdo1-depleted JHY4D growth rescue, OD600 30 h; hits give high values; pdr5 snq2 efflux-pump mutant strain. actives 0.21% (n = 140,000). AID 817;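 active = z-score above 3 at both the 24 hr and the 30 hr optical density reads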;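 also: z-score against mean and SD of all compound wells on the same plate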
# Measles CPE = protection of cells from measles virus | protection (pct of control), % at 4 µM | Measles virus-infected cells, CPE protection, absorbance | actives 1.5% (n = 140,000) | AID 841; in the data active = protection mostly above about 24%, no sharp cut-off; inactive = mostly below about 26%
# * = called active by the depositor; x = no result given.
SMILES,sEH act,sEH inh,SDO1 yeast rescue,Measles CPE
CC(C)(C)c1ccc(OCCN2CCCC2)cc1,-2.1,3.1,1.7,4.6
O=C(CN(CCc1ccccc1)C(=O)CNS(=O)(=O)c1ccc(F)cc1)NCC1CCCO1 (configuration not stated),10.5,-9.6,-0.23,33.4*
Cc1cccc(OC(=O)C2C(c3ccccc3)C(C(=O)O)C2c2ccccc2)c1 (configuration not stated),-13.9,11.9,-0.43,20.9
O=C(/C(=C(\[O-])c1ccccc1)[n+]1ccc2ccccc2c1)c1ccc(Cl)cc1,x,x,-0.49,14.1
COc1ccccc1OCCSc1nc2ccccc2c(=O)[nH]1,-12.2,14.6,-0.24,8.9
COc1cc(/C=C/C(=O)NC(C)C)ccc1OCc1ccccc1,x,x,0.38,87.9*
Cc1nn(Cc2cccc(C(=O)N3N=C(C(F)F)CC3(O)C(F)F)c2)c(C)c1[N+](=O)[O-] (configuration not stated),-16.8,18.0,-0.03,42.3*
O=C1CCCN1CCC1CCN(C2CC(=O)N(Cc3ccc(N4CCCC4=O)cc3)C2=O)CC1 (configuration not stated),-4.5,8.1,0.86,5.1
COc1cccc(-n2c(Cc3cc(=O)[nH]c(=O)[nH]3)nnc2SCc2cccnc2)c1,10.5,-9.8,0.11,44.2*
Cc1cc(C)cc(N(CC(=O)NC2CCCCC2)C(=O)c2ccc(C)s2)c1,-3.6,6.6,-1.37,8.2
O=C(CN1C(=O)CCC1=O)c1ccc(-c2ccccc2)cc1,x,x,0.08,33.0*
CCCC(=O)Nn1cnc2c(c1=O)C1(CCCCC1)Cc1ccccc1-2,-99.0,99.0*,-1.27,6.2
O=C(NCc1ccccc1Br)c1ccco1,-8.0,8.7,-0.67,14.2
Cc1cc(C(=O)NCC(c2ccco2)N(C)C)no1 (configuration not stated),-12.8,12.8,-0.01,66.3*
O=C(OCc1nc2ccc(Cl)cc2n1CCO)c1ccccc1C(=O)c1ccccc1,x,x,0.89,7.6
O=C(CCCCCn1c(=S)[nH]c2ccccc2c1=O)NCc1ccc2c(c1)OCO2,-83.4,82.9*,-1.37,4.6
Cc1cc(C(=O)N/N=C/c2cccc([N+](=O)[O-])c2)c(C)o1,24.4,-27.9,-0.62,33.5*
CC(C)Oc1ccccc1/C=N/Nc1ccccc1[N+](=O)[O-],x,x,-0.79,-0.3
Cn1c(=O)cc(OCC(=O)Nc2ccccn2)c2ccccc21,-2.6,3.5,0.17,6.4
COc1cc(/C=C/C(=O)c2ccc(NS(=O)(=O)c3ccc(C)cc3)cc2)ccc1OC(F)F,x,x,-0.16,4.8
COc1cc(/C=N/OCC(=O)Nc2cc(C)on2)ccc1OCc1ccccc1,x,x,0.84,75.4*
CCN(CCCNC(=O)CCCCn1c(=O)[nH]c2ccccc2c1=O)c1ccccc1,-80.3,80.5*,-0.27,6.4
Nc1ccccc1SCc1cn2ccccc2n1,x,x,0.82,3.0
O=C(c1ccc2c(=O)n(Cc3ccc4c(c3)OCO4)c(=S)[nH]c2c1)N1CCCCC1,-82.2,82.3*,-0.94,25.5
Cn1nc(-c2ccc(C(=O)N3CCN(Cc4ccccc4)CC3)cc2)c2ccccc2c1=O,-4.0,2.9,-0.21,9.1
SMILES,sEH act,sEH inh,SDO1 yeast rescue,Measles CPE
CCOC(=O)c1cnn2cc(-c3[nH]ncc3[N+](=O)[O-])cnc12,x,x,1.12,33.4*
COc1ccc(C(=O)c2cnc(/N=C/N(C)C)s2)cc1,x,x,0.7,1.9
COc1cc(S(=O)(=O)NC(C)C)ccc1Cl,5.5,-5.1,0.5,32.7*
Cc1cccc(OCC(=O)N2CCC(N3CCCCCC3)CC2)c1,-0.7,0.6,-0.31,6.8
Cc1cccc(NC(NC(=O)Cc2ccccc2)C(Cl)(Cl)Cl)c1 (configuration not stated),x,x,-1.02,58.0*
Cc1ccc(C(=O)N2CCN(c3cc(=O)[nH]nc3-c3ccccc3)CC2)cc1,0.2,2.1,0.96,37.9*
Cc1nn(Cc2cccc(C(=O)NCC(C)C)c2)c(C)c1Br,-34.5,37.6,-0.63,27.2*
Cc1cccc(/C=C2/SC(=O)N(Cc3ccccc3Cl)C2=O)n1,7.8,-5.9,-0.53,10.4
Cc1ccc(-n2nc(C(=O)c3ccccc3)n3c(=O)cc(-c4ccccc4)nc23)cc1,8.3,-7.6,-0.99,26.1*
O=C(CN1CCCCCC1)N/N=C/c1cccc(Cl)c1Cl,x,x,-0.72,11.0
CCOCCCn1c(=S)[nH]c2cc(C(=O)NCCN(CC)CC)ccc2c1=O,-4.7,5.0,1.05,33.7*
Cc1cccc(NC(NC(=O)c2ccccn2)C(Cl)(Cl)Cl)c1 (configuration not stated),x,x,0.54,38.7*
Cc1cc2nc(-c3ccc(SCC(=O)N4CCc5ccccc54)nc3)[nH]c2cc1C,-84.4,84.8*,-1.76,-0.7
CCc1nc(SCC(=O)Nc2sc(C)c(C)c2C(=O)OC)c2ccccc2n1,-6.1,6.3,-1.31,12.9
O=S(=O)(c1ccccc1)N1CCN(CC(O)COc2ccc3c(c2)CCC3)CC1 (configuration not stated),-1.1,2.5,-0.18,31.1*

# Source: PubChem BioAssay
